Laboratory results reported in PubChem BioAssay AID1159580 (chemical genetic matrix, 2015).
In all, about 5,500 compounds went through this assay and about 2,000 (36%) were called active. Inconclusive results (about 18%) are left out. The list shows a part of the results. A number with no mark means an inactive call. Rule as the data show it: active = normalized growth mostly below about 0.91 (no sharp cut-off); inconclusive = no clear call, values can overlap the other calls; inactive = mostly above about 0.92.

Experiment: chemical genetic growth profiling, strain panel (AID 1159580);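 also: tested at 20 µM; growth read once vehicle control cultures reached saturation at 30 °C; 1 = growth at the plate median or of vehicle wells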
Settings: S. cerevisiae deletion strains, growth OD

Question: For `CCNC(=S)N/N=C\c1cc(Cl)cc(Cl)c1O`, which normalized growth (locus YAR019C, strain CDC15, stronger effect = lower value) is on record?
Answer: Its normalized growth is 0.926.

Question: And the normalized growth (locus YBL105C, strain PKC1, stronger effect = lower value)?
Answer: The normalized growth was 0.938.

Question: And the normalized growth (locus YBR135W, strain CKS1, stronger effect = lower value)?
Answer: The normalized growth was 0.92.

Question: And the normalized growth (locus YBR136W, strain MEC1, stronger effect = lower value)?
Answer: The normalized growth was 0.931.

Question: What about the normalized growth (locus YBR160W, strain CDC28, stronger effect = lower value) of the same compound?
Answer: The normalized growth was 0.922.

Question: What about the normalized growth (locus YDL017W, strain CDC7, stronger effect = lower value) of the same compound?
Answer: The normalized growth was 0.925.

Question: And the normalized growth (locus YDL028C, strain MPS1, stronger effect = lower value)?
Answer: The normalized growth was 0.927.

Question: And the normalized growth (locus YDL101C, strain DUN1, stronger effect = lower value)?
Answer: Its normalized growth is 0.923.

Question: What about the normalized growth (locus YDL108W, strain KIN28, stronger effect = lower value) of the same compound?
Answer: Its normalized growth is 0.928.

Question: What about the normalized growth (locus YDL132W, strain cdc53, stronger effect = lower value) of the same compound?
Answer: The normalized growth was 0.948.

Question: What about the normalized growth (locus YDL214C, strain PRR2, stronger effect = lower value) of the same compound?
Answer: The normalized growth was 0.83.

Question: And the normalized growth (locus YDR052C, strain DBF4, stronger effect = lower value)?
Answer: The normalized growth was 0.929.

Question: And the normalized growth (locus YDR054C, strain cdc34, stronger effect = lower value)?
Answer: Its normalized growth is 0.938.

Question: And the normalized growth (locus YDR226W, strain ADK1, stronger effect = lower value)?
Answer: Its normalized growth is 0.941.

Question: What about the normalized growth (locus YDR477W, strain SNF1, stronger effect = lower value) of the same compound?
Answer: Its normalized growth is 0.733.

Question: What about the normalized growth (locus YER123W, strain YCK3, stronger effect = lower value) of the same compound?
Answer: Its normalized growth is 0.577 (active).

Question: What about the normalized growth (locus YER133W, strain GLC7, stronger effect = lower value) of the same compound?
Answer: Its normalized growth is 0.752.

Question: And the normalized growth (locus YFL009W, strain cdc4, stronger effect = lower value)?
Answer: The normalized growth was 0.911.

Question: What about the normalized growth (locus YFL029C, strain CAK1, stronger effect = lower value) of the same compound?
Answer: Its normalized growth is 0.919.

Question: What about the normalized growth (locus YFR003C, strain YPI1, stronger effect = lower value) of the same compound?
Answer: The normalized growth was 0.937.

Question: What about the normalized growth (locus YFR019W, strain FAB1, stronger effect = lower value) of the same compound?
Answer: The normalized growth was 0.873.

Question: And the normalized growth (locus YFR028C, strain CDC14, stronger effect = lower value)?
Answer: The normalized growth was 0.947.

Question: And the normalized growth (locus YGR040W, strain KSS1, stronger effect = lower value)?
Answer: The normalized growth was 0.775.

Question: And the normalized growth (locus YGR052W, strain FMP48, stronger effect = lower value)?
Answer: The normalized growth was 0.709.

Question: What about the normalized growth (locus YGR092W, strain DBF2, stronger effect = lower value) of the same compound?
Answer: Its normalized growth is 0.313 (active).

Question: What about the normalized growth (locus YHR030C, strain SLT2, stronger effect = lower value) of the same compound?
Answer: Its normalized growth is 0.446 (active).

Question: What about the normalized growth (locus YHR079C, strain IRE1, stronger effect = lower value) of the same compound?
Answer: The normalized growth was 0.341 (active).

Question: And the normalized growth (locus YHR082C, strain KSP1, stronger effect = lower value)?
Answer: The normalized growth was 0.699.

Question: What about the normalized growth (locus YHR205W, strain SCH9, stronger effect = lower value) of the same compound?
Answer: Its normalized growth is 0.778.

Question: What about the normalized growth (locus YIL147C, strain SLN1, stronger effect = lower value) of the same compound?
Answer: The normalized growth was 0.923.

Question: What about the normalized growth (locus YJL095W, strain BCK1, stronger effect = lower value) of the same compound?
Answer: The normalized growth was 0.568.

Question: And the normalized growth (locus YJL128C, strain PBS2, stronger effect = lower value)?
Answer: Its normalized growth is 0.925.

Question: What about the normalized growth (locus YJL157C, strain FAR1, stronger effect = lower value) of the same compound?
Answer: Its normalized growth is 0.774.

Question: What about the normalized growth (locus YJR016C, strain ILV3, stronger effect = lower value) of the same compound?
Answer: The normalized growth was 0.93.

Question: What about the normalized growth (locus YJR066W, strain TOR1 (second series), stronger effect = lower value) of the same compound?
Answer: The normalized growth was 0.654.

Question: And the normalized growth (locus YJR066W, strain TOR1, stronger effect = lower value)?
Answer: Its normalized growth is 0.509.

Question: And the normalized growth (locus YKL048C, strain ELM1, stronger effect = lower value)?
Answer: The normalized growth was 0.825.

Question: And the normalized growth (locus YKL067W, strain YNK1, stronger effect = lower value)?
Answer: Its normalized growth is 0.875.

Question: What about the normalized growth (locus YKL101W, strain HSL1, stronger effect = lower value) of the same compound?
Answer: Its normalized growth is 0.76.

Question: What about the normalized growth (locus YKL193C, strain SDS22, stronger effect = lower value) of the same compound?
Answer: The normalized growth was 0.908.

Question: And the normalized growth (locus YKL203C, strain TOR2, stronger effect = lower value)?
Answer: Its normalized growth is 0.686 (active).

Question: What about the normalized growth (locus YLR113W, strain HOG1, stronger effect = lower value) of the same compound?
Answer: Its normalized growth is 0.706 (active).

Question: What about the normalized growth (locus YLR133W, strain CKI1, stronger effect = lower value) of the same compound?
Answer: The normalized growth was 0.804.

Question: What about the normalized growth (locus YLR403W, strain SFP1, stronger effect = lower value) of the same compound?
Answer: The normalized growth was 0.746.

Question: And the normalized growth (locus YML070W, strain DAK1, stronger effect = lower value)?
Answer: Its normalized growth is 0.809.

Question: What about the normalized growth (locus YMR001C, strain CDC5, stronger effect = lower value) of the same compound?
Answer: Its normalized growth is 0.923.

Question: What about the normalized growth (locus YMR205C, strain PFK2 (second series), stronger effect = lower value) of the same compound?
Answer: Its normalized growth is 0.805.

Question: What about the normalized growth (locus YMR277W, strain FCP1, stronger effect = lower value) of the same compound?
Answer: The normalized growth was 0.916.

Question: And the normalized growth (locus YNL006W, strain LST8, stronger effect = lower value)?
Answer: The normalized growth was 0.919.

Question: What about the normalized growth (locus YNL020C, strain ARK1, stronger effect = lower value) of the same compound?
Answer: The normalized growth was 0.749.

Question: What about the normalized growth (locus YNL161W, strain CBK1, stronger effect = lower value) of the same compound?
Answer: Its normalized growth is 0.926.

Question: And the normalized growth (locus YNL183C, strain NPR1, stronger effect = lower value)?
Answer: The normalized growth was 0.589.

Question: And the normalized growth (locus YNL207W, strain RIO2, stronger effect = lower value)?
Answer: Its normalized growth is 0.91.

Question: What about the normalized growth (locus YNL222W, strain SSU72, stronger effect = lower value) of the same compound?
Answer: The normalized growth was 0.93.

Question: And the normalized growth (locus YNL307C, strain MCK1 (second series), stronger effect = lower value)?
Answer: The normalized growth was 0.647.

Question: What about the normalized growth (locus YOL078W, strain AVO1, stronger effect = lower value) of the same compound?
Answer: Its normalized growth is 0.916.

Question: And the normalized growth (locus YOL136C, strain PFK27, stronger effect = lower value)?
Answer: Its normalized growth is 0.778.

Question: And the normalized growth (locus YOR061W, strain CKA2, stronger effect = lower value)?
Answer: Its normalized growth is 0.801.

Question: And the normalized growth (locus YOR119C, strain RIO1, stronger effect = lower value)?
Answer: Its normalized growth is 0.78.

Question: What about the normalized growth (locus YOR231W, strain MKK1, stronger effect = lower value) of the same compound?
Answer: The normalized growth was 0.471 (active).

Question: And the normalized growth (locus YOR329C, strain SCD5, stronger effect = lower value)?
Answer: The normalized growth was 0.926.

Question: What about the normalized growth (locus YPL031C, strain PHO85, stronger effect = lower value) of the same compound?
Answer: Its normalized growth is 0.635 (active).

Question: What about the normalized growth (locus YPL153C, strain RAD53, stronger effect = lower value) of the same compound?
Answer: Its normalized growth is 0.621 (active).

Question: And the normalized growth (locus YPL204W, strain HRR25, stronger effect = lower value)?
Answer: Its normalized growth is 0.642 (active).

Question: And the normalized growth (locus YPL209C, strain IPL1, stronger effect = lower value)?
Answer: The normalized growth was 0.919.

Question: And the normalized growth (locus YPL256C, strain CLN2, stronger effect = lower value)?
Answer: The normalized growth was 0.495 (active).

Question: And the normalized growth (locus YPR025C, strain CCL1, stronger effect = lower value)?
Answer: The normalized growth was 0.923.

Question: And the normalized growth (locus YPR106W, strain ISR1, stronger effect = lower value)?
Answer: The normalized growth was 0.947.

Question: And the normalized growth (locus YPR111W, strain DBF20, stronger effect = lower value)?
Answer: Its normalized growth is 0.938.

Question: And the normalized growth (strain NNK1, stronger effect = lower value)?
Answer: Its normalized growth is 0.94.

Question: And the normalized growth (strain TSCII, stronger effect = lower value)?
Answer: Its normalized growth is 0.912.
